Screening data: PubChem, several laboratories
CYP2C9 inhib: human CYP2C9 inhibition | P11712 | CYP2C9 Supersomes, luciferin-H conversion, luminescence | inhibition, % at 5 µM | 20% of 96,000 active | AID 777;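 active = blocking of liver enzyme CYP2C9 beyond about 50% at 5 µM, limit read from the data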
Target sequence (P11712 whole entry, looked up): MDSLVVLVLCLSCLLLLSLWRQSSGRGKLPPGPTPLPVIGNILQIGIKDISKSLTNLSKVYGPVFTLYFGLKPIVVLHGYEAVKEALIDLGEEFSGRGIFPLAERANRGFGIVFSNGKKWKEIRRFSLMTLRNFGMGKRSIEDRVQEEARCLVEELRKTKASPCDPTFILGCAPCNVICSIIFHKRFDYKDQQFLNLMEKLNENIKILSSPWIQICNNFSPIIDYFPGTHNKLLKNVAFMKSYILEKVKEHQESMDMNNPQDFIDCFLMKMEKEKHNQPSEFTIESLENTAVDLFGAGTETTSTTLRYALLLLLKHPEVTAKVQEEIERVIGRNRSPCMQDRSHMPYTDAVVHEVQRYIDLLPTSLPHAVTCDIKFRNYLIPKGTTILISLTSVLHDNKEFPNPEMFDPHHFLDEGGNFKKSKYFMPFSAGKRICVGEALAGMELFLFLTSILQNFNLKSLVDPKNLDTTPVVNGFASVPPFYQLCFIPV
Cav3 T inh: inhibitors of human Cav3.2 T-type calcium channel. O95180. Cav3.2-expressing cells, Fluo-4 calcium fluorescence FDSS; stronger effect = lower value. B-score at 10 µM. 4% of 100,000 active. AID 449739;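 active = single-dose well whose peak fluorescence ratio is a statistical outlier from its plate by either plate-standardised score or position-corrected B-score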
CYP2C19 inh: inhibitors of human CYP2C19; 21% of 96,000 active; inhibition, % at 5 µM; CYP2C19 Supersomes, luciferin-H EGE luminescence, 30 min; P33261;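 active = CYP2C19 inhibition above a set limit at 5 µM in the primary screen, cut at about 50% in these data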;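 also: plate controls were negative control wells for no effect and 2.5 mM tranylcypromine positive control for full effect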
CYP2C9 act: activators of human CYP2C9; 1.4% of 96,000 active; P11712; activation factor at 5 µM; recombinant CYP2C9, luciferin-H conversion, luminescence; stronger effect = higher value; factor 1 = untreated enzyme, 0 = blocked;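 active = activation factor of 2 or more for CYP2C9 at a 5 µM dose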;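 also: 0 = sulfaphenazole-blocked wells and 1 = vehicle-only wells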
CYP2C19 act: cytochrome P450 2C19 (human) activation | 96,000 tested, under 10 active | recombinant CYP2C19, luciferin-H EGE luminescence; stronger effect = higher value; 0 = fully inhibited enzyme, 1 = untreated enzyme | P33261 | activation factor at 5 µM;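 active = activation factor of at least 2 at 5 µM in the primary screen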;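 also: 0 = wells with 2.5 mM tranylcypromine and 1 = vehicle-only wells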
The depositor's hits bear a star. Compounds with a hit are over-represented: about 27% of the library has one in this group of screens.

For FC(F)(F)c1nnc2ccc(-n3ccnc3)nn12 the results were CYP2C9 inhib -1, Cav3 T inh -0.3, CYP2C19 inh -3, CYP2C9 act 1 and CYP2C19 act 1.
O=C1OC(C(=O)O)Cc2ccccc21 (stereo unspecified) was read as Cav3 T inh 0.76.
CCc1c(O)nc(SCC(=O)Nc2ccc(C)cc2)n(C2CCCCC2)c1=O was read as CYP2C9 inhib 8, Cav3 T inh -1.5, CYP2C19 inh 1, CYP2C9 act 0.9 and CYP2C19 act 1.
CCCCC(=O)OCC(=O)c1[nH]c(C)c(C(=O)OCC)c1C was read as CYP2C9 inhib 83*, Cav3 T inh -2.7, CYP2C19 inh -13, CYP2C9 act 0.2 and CYP2C19 act 1.1.
COc1ccc(C(=O)c2ccccc2)c(O)c1 was read as CYP2C9 inhib 24, Cav3 T inh -1.2, CYP2C19 inh 86*, CYP2C9 act 0.8 and CYP2C19 act 0.1.
Cc1ccc(OCCn2nc3ccccc3n2)c(C)c1 was read as CYP2C9 inhib 15, Cav3 T inh -0.36, CYP2C19 inh 16, CYP2C9 act 0.8 and CYP2C19 act 0.8.
O=C(CS(=O)(=O)Cc1ccccc1)Nc1nc2c(s1)CCCC2 was read as CYP2C9 inhib -3, Cav3 T inh -1.1, CYP2C19 inh 56*, CYP2C9 act 1 and CYP2C19 act 0.4.
Screening CN(C(=O)C12CC3CC(CC(C3)C1)C2)C1(C)CCS(=O)(=O)C1 (stereo unspecified) returned CYP2C9 inhib -9, Cav3 T inh 0.78, CYP2C19 inh -1, CYP2C9 act 1.1 and CYP2C19 act 1.
For CC(=O)c1c(C)n(CC(=O)NCc2ccc3c(c2)OCO3)c2ccccc12 the results were CYP2C9 inhib 59*, Cav3 T inh -2.9, CYP2C19 inh 75*, CYP2C9 act 0.4 and CYP2C19 act 0.3.
`COc1cc(Cl)c(S(=O)(=O)NCCCN2CCOCC2)cc1Cl` gave CYP2C9 inhib -90, Cav3 T inh 1.5, CYP2C19 inh 46, CYP2C9 act 1.9 and CYP2C19 act 0.5.
`O=C(CN1CCN(c2ccccn2)CC1)N1c2ccccc2Sc2ccc(C(F)(F)F)cc21` gave CYP2C9 inhib 44, Cav3 T inh -6.2*, CYP2C19 inh 73*, CYP2C9 act 0.6 and CYP2C19 act 0.3.
`CCN(C#N)c1nc(NC(C)C)nc(NC(C)C)n1` gave CYP2C9 inhib 73*, Cav3 T inh -0.0088, CYP2C19 inh 33, CYP2C9 act 0.3 and CYP2C19 act 0.7.
Screening O=C(NCc1ccc2c(c1)OCO2)c1cc2c(s1)CSC2 returned Cav3 T inh -0.45.
CC(=O)N1CC=CC1(CC(C)C)C(=O)NCCN1CCOCC1 (stereo unspecified) was read as Cav3 T inh 0.4.
Screening CCCNC(=O)c1cccc(C(F)(F)F)c1 returned CYP2C9 inhib -1, Cav3 T inh 0.41, CYP2C19 inh 10, CYP2C9 act 1 and CYP2C19 act 0.9.
`CCOC(=O)c1c(NC(=O)CSc2nnc(CNc3ccc(OC)cc3)n2C)sc(C)c1C` gave CYP2C9 inhib 77*, Cav3 T inh -6.6*, CYP2C19 inh 32, CYP2C9 act 0.2 and CYP2C19 act 0.7.
Screening O=C(Nc1ccc2c(c1)OCO2)C1CCN(Cc2cnn(-c3ccccc3)c2-n2cccc2)CC1 returned CYP2C9 inhib 69*, Cav3 T inh -5.2*, CYP2C19 inh 21, CYP2C9 act 0.3 and CYP2C19 act 0.8.
For Cc1ccc(-n2c(SCC(=O)Nc3ccc4c(c3)OCCO4)nnc2-c2ccco2)cc1 the results were CYP2C9 inhib -3, Cav3 T inh 0.27, CYP2C19 inh 38, CYP2C9 act 1 and CYP2C19 act 0.6.
For O=[N+]([O-])c1ccc(N=Nc2ccc(O)cc2O)cc1 the results were CYP2C9 inhib 57*, Cav3 T inh -8.8*, CYP2C19 inh 69*, CYP2C9 act 0.4 and CYP2C19 act 0.3.
Screening O=C(OCc1c(Cl)cccc1Cl)c1cccnc1 returned CYP2C9 inhib 22, Cav3 T inh -0.83, CYP2C19 inh 86*, CYP2C9 act 0.8 and CYP2C19 act 0.1.
Screening COc1ccc(CC(=O)Nc2nnc(C)s2)cc1 returned CYP2C9 inhib 12, Cav3 T inh 0.32, CYP2C19 inh 33, CYP2C9 act 0.9 and CYP2C19 act 0.7.
For O=C(NCc1ccc2c(c1)OCO2)c1ccc(C2SCC(=O)N2Cc2ccco2)cc1 (stereo unspecified) the results were CYP2C9 inhib 98*, Cav3 T inh -1.3, CYP2C19 inh 67*, CYP2C9 act 0 and CYP2C19 act 0.3.
O=C(COC(=O)CCCNC(=O)c1ccc(Cl)cc1)NC1CC1 was read as CYP2C9 inhib -12, Cav3 T inh 0.8, CYP2C19 inh -15, CYP2C9 act 1.1 and CYP2C19 act 1.2.
CCOC(=O)C1=C(C)NC(=O)CC1c1ccccc1 (stereo unspecified) was read as CYP2C9 inhib -3, Cav3 T inh 0.68, CYP2C19 inh 8, CYP2C9 act 1 and CYP2C19 act 0.9.
`CCCN(CCO)Cc1cccc(Cl)c1` gave CYP2C9 inhib -5, Cav3 T inh 0.37, CYP2C19 inh 7, CYP2C9 act 1 and CYP2C19 act 0.9.
For CCOC(=O)c1[nH]c(C)c(C(=O)O)c1C the results were CYP2C9 inhib -17, Cav3 T inh 0.0072, CYP2C19 inh -10, CYP2C9 act 1.2 and CYP2C19 act 1.1.
For Cc1ccc(C(=O)Nc2ccc3cn[nH]c3c2)cc1S(=O)(=O)N1CCCCC1 the results were CYP2C9 inhib 92*, Cav3 T inh -1.1, CYP2C19 inh -8, CYP2C9 act 0.1 and CYP2C19 act 1.1.
COc1ccccc1NC(=O)CN1CCC(n2nnc3cc(F)ccc32)CC1 was read as CYP2C9 inhib 18, Cav3 T inh -0.27, CYP2C19 inh 97*, CYP2C9 act 0.8 and CYP2C19 act 0.
For CC(=O)c1cc(F)c(N2CCN(C(=O)COc3ccccc3F)CC2)cc1C the results were Cav3 T inh -1.4.
Screening O=C(OC(C(=O)NC1CCCCC1)c1ccccn1)c1cccs1 (stereo unspecified) returned CYP2C9 inhib 6, Cav3 T inh 0.13, CYP2C19 inh 19, CYP2C9 act 0.9 and CYP2C19 act 0.8.
`N#CCC(=N)N1CCN(c2ccc(Cl)cc2)CC1` gave CYP2C9 inhib 18, CYP2C19 inh 14, CYP2C9 act 0.8 and CYP2C19 act 0.9.
Screening CNC(=O)COc1ccc(-c2nn(C)c(=O)c3ccccc23)cc1 returned CYP2C9 inhib -4, Cav3 T inh 0.26, CYP2C19 inh -2, CYP2C9 act 1 and CYP2C19 act 1.
`Cc1nn(Cc2cccc(C(=O)NCC(C)C)c2)c(C)c1Br` gave Cav3 T inh -0.5.
